This note sets out measurements from paper PMC4336329 (PLoS ONE, 2015).

The structures appear in SMILES notation. Out of some 310,000 compounds screened, about 14,000 (4.5%) showed an effect of 50% or more. Effects have a minus sign here. The sample as a whole holds a higher share of strong results than the screen did.
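Further: peak tail current of the secondary pulse compared with the same well before compound.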

The target of the test is human ether-à-go-go-related gene (hERG) potassium channel (human, UniProt Q12809). In words: primary screen, population patch clamp on CHO cells stably expressing hERG; higher = less effect of the substance.
human ether-à-go-go-related gene (hERG) potassium channel, sequence (Q12809 whole entry, looked up): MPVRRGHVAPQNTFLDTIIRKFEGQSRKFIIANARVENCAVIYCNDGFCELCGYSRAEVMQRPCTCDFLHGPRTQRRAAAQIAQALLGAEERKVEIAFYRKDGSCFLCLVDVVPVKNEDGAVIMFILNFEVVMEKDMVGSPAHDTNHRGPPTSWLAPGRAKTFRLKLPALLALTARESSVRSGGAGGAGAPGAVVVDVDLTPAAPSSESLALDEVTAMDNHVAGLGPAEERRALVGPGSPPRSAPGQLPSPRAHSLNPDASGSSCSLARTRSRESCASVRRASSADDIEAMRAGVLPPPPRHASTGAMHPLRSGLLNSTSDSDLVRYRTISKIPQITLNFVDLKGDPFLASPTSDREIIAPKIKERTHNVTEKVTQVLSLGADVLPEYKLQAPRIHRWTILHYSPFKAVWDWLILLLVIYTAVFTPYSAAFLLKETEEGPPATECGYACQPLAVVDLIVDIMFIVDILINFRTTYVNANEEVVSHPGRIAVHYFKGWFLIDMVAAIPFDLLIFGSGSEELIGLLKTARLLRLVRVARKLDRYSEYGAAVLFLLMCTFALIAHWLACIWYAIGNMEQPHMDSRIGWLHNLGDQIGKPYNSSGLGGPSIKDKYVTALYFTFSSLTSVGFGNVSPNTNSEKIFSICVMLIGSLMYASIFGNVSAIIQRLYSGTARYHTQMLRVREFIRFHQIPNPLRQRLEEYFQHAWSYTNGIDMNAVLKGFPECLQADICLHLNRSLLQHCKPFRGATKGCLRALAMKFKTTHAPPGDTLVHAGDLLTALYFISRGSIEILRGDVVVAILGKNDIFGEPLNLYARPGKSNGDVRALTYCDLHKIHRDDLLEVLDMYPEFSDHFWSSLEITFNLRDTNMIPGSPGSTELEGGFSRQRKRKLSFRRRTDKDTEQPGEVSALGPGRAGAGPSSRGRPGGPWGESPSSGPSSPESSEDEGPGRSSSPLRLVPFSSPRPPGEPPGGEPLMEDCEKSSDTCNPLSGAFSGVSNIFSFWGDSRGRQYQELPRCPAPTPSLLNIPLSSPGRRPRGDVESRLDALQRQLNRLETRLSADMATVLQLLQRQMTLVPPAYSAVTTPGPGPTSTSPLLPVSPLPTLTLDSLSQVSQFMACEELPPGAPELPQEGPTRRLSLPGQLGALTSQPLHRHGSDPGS
With `Cc1ccc(C(NC(=O)c2cccc(S(=O)(=O)N3CCN(C)CC3)c2)c2ccccc2)cc1` (stereo not drawn), the “hERG current change (%, negative = inhibition) at 10uM” value is given as -61.8%.

For `Cc1cc(C(C)(C)C)n2nc(C)c(-c3ccccc3)c2n1`, the “hERG current change (%, negative = inhibition) at 10uM” value is 13.9%. Next, `CCOC(=O)COc1ccc(Oc2nc(C)cc(OC)n2)nn1`: -7.8%; `Cc1ccc(NC(=O)Nc2c(Cl)cccc2Cl)cn1`: 14%; `COc1ccccc1CCC(=O)N1CCC(n2nccc2NC(=O)C2CCOC2)CC1` (stereo not drawn): 23.1%. Next, `CC(=O)c1ccc2c(c1)OCCOCCOc1ccccc1OCCOCCO2`: -74.4%; `CCCc1cc(NCCCCO)n2c(nc3ccccc32)c1C#N`: -53.1%. Next, `N#Cc1ccc(CN2CCN(C(=O)CC(NC(=O)c3ccccc3)c3ccccc3)CC2)cc1` (stereo not drawn): -81.2%. With `Cc1ccc(S(=O)(=O)NCC(=O)OCC(=O)Nc2cccc(S(=O)(=O)NC3=NCCCCC3)c2)cc1C`, the “hERG current change (%, negative = inhibition) at 10uM” value is given as -1.1%.

With `COC(=O)c1ccc(N2CCN(CCNC(=O)Nc3ccc(OC)cc3)CC2)cc1`, the “hERG current change (%, negative = inhibition) at 10uM” value is listed as -0.192%. Then `COc1ccc(NC(=S)N2CCN(Cc3ccccc3)CC2)cc1`, with 0.401%.

For the molecule `O=C(CN1CCN(Cc2ccccc2)CC1)N/N=C/C=C/c1ccco1`, the “hERG current change (%, negative = inhibition) at 10uM” value is on record as -47.2%. Next, `Cc1c(-n2c(SCC(C)C)nc3ccccc3c2=O)c(=O)n(-c2ccccc2)n1C`: 0.437%; `O=C(Nc1ccc(Cc2ccncc2)cc1)c1cccc([N+](=O)[O-])c1`: 13.6%; `Cc1nc(N=Nc2ccc(O)cc2)n[nH]1`: 7.01%. As for `O=C(Nc1ccc(N2CCOCC2)cc1)NC1CCCCC1`, the “hERG current change (%, negative = inhibition) at 10uM” value is 6.25%. Turning to `COc1ccccc1/C=N/Nc1cc(C)nc2ccc(C)cc12`, the “hERG current change (%, negative = inhibition) at 10uM” value is 7.89%. Then `CCCNc1c(NS(=O)(=O)c2ccc(C)c(C)c2)c(=O)oc2ccccc12`, with -30.6%; and `CSc1nsc(SC)c1NC(=O)N1CCCC1`, with -13.1%; and `CCOC(=O)c1c(NC(=O)CSc2nnnn2-c2ccccc2OCC)sc2c1CC(C)(C)NC2(C)C`, with -71.2%. Then `Cc1csc(NC(=O)c2ccccc2[N+](=O)[O-])n1`, with 2.69%; and `O=C1/C(=N\S(=O)(=O)c2cccs2)C([n+]2ccccc2)=C([O-])c2ccccc21`, with 33.6%. Then `Cc1cc(Nc2ccccc2)c2c([N+](=O)[O-])ccc(C)c2n1`, with -24.7%; and `Nc1nc(NC(=O)/C=C/c2ccccc2)nn1-c1ccccc1`, with -32.6%.

Take `COc1cccc(CN2CCN(Cc3cccc(Br)c3)CC2)c1OC.O=C(O)C(=O)O`: the “hERG current change (%, negative = inhibition) at 10uM” value is -21.2%. Next, `CCOC(=O)c1c(-c2ccccc2)csc1NC(=O)/C(C#N)=C/c1ccc(O)c(OC)c1`: -7.1%. For the molecule `CCOC(=O)CNC(=O)c1ccc2[nH]c3c(c2c1)CCCC3`, the “hERG current change (%, negative = inhibition) at 10uM” value is listed as 11.5%. Next, `O=C(CN1CCN(C(=O)CNC(=O)c2ccc3c(c2)OCO3)CC1)Nc1ccccc1Cl`: -49.3%; `O=C(CCC(=O)N1CCN(S(=O)(=O)c2ccc(Cl)cc2)CC1)NC1CCCc2ccccc21` (stereo not drawn): -52.6%; `O=C1NC(=O)C(CCc2ccncc2)(c2ccccc2)C(=O)N1`: 5.76%. Then `Cc1ccc(C)c(OCC(O)CN2CCC(C)CC2)c1C` (stereo not drawn), with -33.6%; and `CC(=O)c1ccc2c(c1)OCCOCCOc1ccc(C(C)=O)cc1OCCOCCO2`, with -76.6%; and `Cc1ccc(NC(=O)CSc2nc3ccccc3c(=O)n2Cc2cccs2)cc1`, with 7.4%. Turning to `CCN(CC)CCNc1nc2c(c(=O)n(C)c(=O)n2C)n1C/C=C(/C)Cl`, the “hERG current change (%, negative = inhibition) at 10uM” value is given as -58.9%. Then `CCOc1ccc(NC(=O)CN2CCCC2c2cccs2)cc1S(=O)(=O)N1CCCCC1` (stereo not drawn), with -11.8%; and `CCCCN(CC)Cc1ccc(CNC(=S)Nc2ccccc2F)o1`, with -16.3%; and `Cc1c(C)n(C)c2ccc(C(=O)NCCCN3CCCC3)cc12`, with -23.8%. On to `Cl.OC(COCc1ccc(Cl)cc1)CN1CCc2ccccc2C1` (stereo not drawn), for which the “hERG current change (%, negative = inhibition) at 10uM” value was -70.4%. Next, `Cc1cccc(NC(=O)NCCN2CCN(c3ccccc3)CC2)c1C`: -9.69%; `COc1ccccc1N1CCN(C(=O)c2ccc(Br)s2)CC1.Cl`: -46.3%. Next, `O=C(c1ccccc1F)N1CCN(c2ccc([N+](=O)[O-])c3ncccc23)CC1`: -68.1%; `Cc1cc(C)nc(SCC(=O)N/N=C/c2ccc3c(c2)OCO3)n1`: 8.05%.
